Records with an inconclusive call do not appear. Activity calls are given as the source filed them. Unless noted, calls follow the shape of the dose curve; as a rule, active = well fitted curve in the direction sought with a large enough effect in the repeat runs; inconclusive = weak or mixed curves; inactive = no such curve, though single readings can be large; an effect the other way counts as inactive or inconclusive.
How the values were obtained:
[1] = target: Peroxisome proliferator-activated receptor delta (Homo sapiens) (UniProt Q03181); test: qHTS assay to identify small molecule agonists of the peroxisome proliferator-activated receptor delta (PPARd) signaling pathway (AID 743212; calls by dose curve)
In short: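 A PPARd-bla HEK293H line with beta-lactamase under an Upstream Activator Sequence is treated with compounds at 37 C. Substrate loading for 2 h at room temperature precedes the fluorescence measurement.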

[2] = target: Peroxisome proliferator-activated receptor delta (Homo sapiens) (UniProt Q03181); test: qHTS assay to identify small molecule antagonists of the peroxisome proliferator-activated receptor delta (PPARd) signaling pathway (AID 743215; active = well fitted inhibition curve with a large enough effect in the signal ratio in the repeat runs, not every such curve was filed as active; the % refers to the signal ratio;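 also: cells stimulated with agonist L165041 at 300 nM final during compound exposure; series mostly up to about 62 µM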)
In short: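 With L165041 present at 300 nM final, compounds were incubated 17 h at 37 C on PPARd UAS-bla HEK293H cells. A FRET-based beta-lactamase substrate was then applied for 2 h at room temperature and fluorescence intensity recorded.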

[3] = target: Bile acid receptor (Homo sapiens) (UniProt Q96RI1); test: qHTS assay to identify small molecule antagonists of the farnesoid-X-receptor (FXR) signaling pathway (AID 743217; active = well fitted inhibition curve with a large enough effect in the signal ratio in the repeat runs, not every such curve was filed as active; the % refers to the signal ratio)
In short: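 In this cell-based antagonist screen, inhibition of CDCA-driven (50 uM final) UAS-beta-lactamase expression in HEK 293T cells was measured by FRET fluorescence following 16 h compound exposure at 37 °C.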

[4] = qHTS assay to identify small molecule agonists of the farnesoid-X-receptor (FXR) signaling pathway - cell viability counter screen (AID 743218); also: nearly all actives have a fitted effect of over 45% in size
In short: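 After 16 h at 37 C with test compounds, FXR-bla HEK 293T cells were given LiveBLAzer B/G substrate for 2 h at RT and then CellTiter-Glo; luminescence was taken after 30 min.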

[5] = target: Bile acid receptor (Homo sapiens) (UniProt Q96RI1); test: qHTS assay to identify small molecule agonists of the farnesoid-X-receptor (FXR) signaling pathway (AID 743220; active = well fitted activation curve with a large enough effect in the signal ratio in the repeat runs, not every such curve was filed as active; the % refers to the signal ratio)
In short: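 Beta-lactamase reporter under UAS control in GeneBLAzer FXR HEK 293T cells (5000/well) measured with LiveBLAzer FRET substrate after 2 h at room temperature. Compound exposure lasted 16 h at 37C.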

[6] = qHTS assay to identify small molecule antagonists of the farnesoid-X-receptor (FXR) signaling pathway - cell viability counter screen (AID 743221; active = well fitted cell-killing curve with a large enough effect in the repeat runs, not every such curve was filed as active; also: nearly all actives have a fitted effect of over 50% in size)
In short: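 GeneBLAzer FXR-UAS-bla HEK 293T cells, compound plus chenodeoxycholic acid (50 uM final), 16 h at 37 C. CellTiter-Glo added to the same wells after the beta-lactamase read; luminescence read after 30 min at room temperature as viability.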

[7] = target: Vitamin D3 receptor (Homo sapiens) (UniProt P11473); test: qHTS assay to identify small molecule agonists of the vitamin D receptor (VDR) signaling pathway (AID 743222; calls by dose curve)
In short: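 VDR-bla cells were seeded, left 4 h, treated with compounds in DMSO for 16 h, incubated 2 h at RT with B/G FRET substrate, and read for fluorescence.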

[8] = target: Vitamin D3 receptor (Homo sapiens) (UniProt P11473); test: qHTS assay to identify small molecule antagonists of the vitamin D receptor (VDR) signaling pathway (AID 743223; active = well fitted inhibition curve with a large enough effect in the signal ratio in the repeat runs, not every such curve was filed as active; the % refers to the signal ratio)
In short: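 VDR-bla cells were treated with compound plus 3 nM final 1alpha,25-dihydroxyvitamin D3 for 16 h at 37C. Beta-lactamase reporter read by B/G FRET substrate fluorescence after 2 h at room temperature. qHTS format.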

[9] = qHTS assay to identify small molecule agonists of the vitamin D receptor (VDR) signaling pathway - cell viability counter screen (AID 743224); also: series mostly up to about 63 µM; nearly all actives have a fitted effect of over 50% in size
In short: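 Here cell health was gauged by luminescent ATP detection (CellTiter-Glo, 30 min RT) in VDR-bla cells that had been incubated with test compounds for 16 h at 37C and 5% CO2.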

[10] = qHTS assay to identify small molecule antagonists of the peroxisome proliferator-activated receptor delta (PPARd) signaling pathway - cell viability counter screen (AID 743213); also: nearly all actives have a fitted effect of over 50% in size
In short: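 Viability counter-screen, qHTS format: PPARd-bla HEK293H, L165041 300 nM final, 17 h compound exposure at 37 C, CellTiter-Glo luminescence after 30 min RT.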

Measured: outcome

Sequence of Peroxisome proliferator-activated receptor delta (Homo sapiens) (Q03181 whole entry, looked up): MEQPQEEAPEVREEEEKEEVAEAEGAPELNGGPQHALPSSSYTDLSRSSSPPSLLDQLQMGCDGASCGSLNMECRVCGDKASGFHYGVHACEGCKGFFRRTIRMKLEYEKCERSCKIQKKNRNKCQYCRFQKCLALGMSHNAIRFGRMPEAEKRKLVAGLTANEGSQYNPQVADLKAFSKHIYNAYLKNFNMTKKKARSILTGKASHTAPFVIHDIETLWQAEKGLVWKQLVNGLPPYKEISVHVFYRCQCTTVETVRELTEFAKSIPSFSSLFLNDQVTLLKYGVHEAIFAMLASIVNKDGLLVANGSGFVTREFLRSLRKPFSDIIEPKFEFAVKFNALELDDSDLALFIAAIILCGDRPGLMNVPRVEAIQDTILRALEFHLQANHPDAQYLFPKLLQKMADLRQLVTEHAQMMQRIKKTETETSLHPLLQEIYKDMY
Sequence of Bile acid receptor (Homo sapiens) (Q96RI1 whole entry, looked up): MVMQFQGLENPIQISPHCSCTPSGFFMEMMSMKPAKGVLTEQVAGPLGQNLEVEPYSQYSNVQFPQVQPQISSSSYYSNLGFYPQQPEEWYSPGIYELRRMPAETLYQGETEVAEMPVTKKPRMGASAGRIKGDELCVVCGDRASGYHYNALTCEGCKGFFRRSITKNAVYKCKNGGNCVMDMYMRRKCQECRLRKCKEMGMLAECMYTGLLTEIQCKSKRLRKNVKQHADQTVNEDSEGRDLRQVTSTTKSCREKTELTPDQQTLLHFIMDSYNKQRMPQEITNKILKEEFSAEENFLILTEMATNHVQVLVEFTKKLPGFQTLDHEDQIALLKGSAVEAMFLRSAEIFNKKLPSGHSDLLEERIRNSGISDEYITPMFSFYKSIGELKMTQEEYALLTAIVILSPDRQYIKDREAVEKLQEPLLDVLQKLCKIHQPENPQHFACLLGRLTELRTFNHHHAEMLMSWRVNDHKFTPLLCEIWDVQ
Sequence of Vitamin D3 receptor (Homo sapiens) (P11473 whole entry, looked up): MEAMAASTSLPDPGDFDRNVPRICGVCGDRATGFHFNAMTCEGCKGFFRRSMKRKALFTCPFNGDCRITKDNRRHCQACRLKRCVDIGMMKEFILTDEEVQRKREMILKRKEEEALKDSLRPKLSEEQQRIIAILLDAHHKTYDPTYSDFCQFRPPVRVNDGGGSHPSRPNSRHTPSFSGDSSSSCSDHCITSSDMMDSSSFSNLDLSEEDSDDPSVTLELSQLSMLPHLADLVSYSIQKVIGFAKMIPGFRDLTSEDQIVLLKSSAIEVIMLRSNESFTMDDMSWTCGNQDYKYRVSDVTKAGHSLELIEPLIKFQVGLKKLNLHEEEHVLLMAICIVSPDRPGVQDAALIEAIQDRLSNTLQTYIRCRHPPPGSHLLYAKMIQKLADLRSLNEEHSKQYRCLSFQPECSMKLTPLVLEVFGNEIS

CC(C)CCCO
not listed: [10]
inactive: all other assays above

CCOC(=O)c1cnc2c(cnn2CC)c1NN=C(C)C
not listed: [2] | [3] | [5]
inactive: all other assays above

CC(COc1ccccc1)NN (stereo not given)
not listed: [3] | [5] | [10]
inactive: all other assays above

Nc1ccn([C@@H]2O[C@H](CO)[C@@H](O)C2(F)F)c(=O)n1
not listed: [2] | [3]
inactive: all other assays above

Nc1ccncc1N
not listed: [10]
inactive: all other assays above

CCCCc1ccc2c(n1)[C@@H](c1ccc(OC)cc1C[C@H](C)C(=O)O)[C@H](C(=O)O)[C@H]2c1ccc2c(c1)OCO2
not listed: [1] | [2] | [6]
inactive: all other assays above

c1ccc(Cc2ccccc2)cc1
not listed: [1] | [2] | [8]
inactive: all other assays above

CCN(C=O)CC
not listed: [1] | [2] | [7]
inactive: all other assays above

CCOc1ccc2nc(S(N)(=O)=O)sc2c1
not listed: [1] | [3] | [5]
inactive: all other assays above

CC(C)=CCC/C(C)=C/C#N
not listed: [1] | [2]
inactive: all other assays above

CCCCCCCCN1CCCC1=O
not listed: [1] | [2] | [8]
inactive: all other assays above

Nc1c2c(nc3c1CCC3)CCCC2
not listed: [1] | [2]
inactive: all other assays above

O=CN(CCO)CCO
inactive: [1] | [2] | [4] | [7] | [8] | [9]

CCO[Si](OCC)(OCC)c1ccccc1
not listed: [1] | [2]
inactive: all other assays above

C=C(C)C(=O)OCCOCCOCCOCCOC(=O)C(=C)C
not listed: [1] | [2]
inactive: all other assays above

c1ccc2sc(SN3CCOCC3)nc2c1
not listed: [1] | [3] | [5]
inactive: all other assays above

Cc1ccnc(NS(=O)(=O)c2ccc(N)cc2)n1
not listed: [1] | [2]
inactive: all other assays above

C=C[Si](OC(C)=O)(OC(C)=O)OC(C)=O
inactive: [1] | [4] | [6]

NCCCC[C@H](N[C@@H](CCc1ccccc1)C(=O)O)C(=O)N1CCC[C@H]1C(=O)O
inactive: [10] | [3] | [4] | [5] | [6] | [9]

C[C@H]1[C@H](NC(=O)/C(=N/OC(C)(C)C(=O)O)c2csc(N)n2)C(=O)N1S(=O)(=O)O (stereo in doubt)
inactive: [10] | [3] | [4] | [5]

Clc1cc(Cl)c(Cl)nc1Cl
not listed: [1] | [9]
inactive: all other assays above

CN(C)CCCN(C)CCCN(C)C
not listed: [1] | [7] | [8]
inactive: all other assays above

CC(C)COC(=O)c1ccc(N)cc1
inactive: [1] | [4] | [6] | [7] | [8] | [9]

NS(=O)(=O)Cc1noc2ccccc12
inactive: [10] | [3] | [4] | [5] | [6] | [9]

NC(=O)NC1N=C([O][Al])NC1=O (stereo not given)
inactive: [10] | [3] | [4] | [5] | [9]

Cc1nc(C2CCCCC2)c(-c2ccc(S(N)(=O)=O)c(F)c2)o1
not listed: [1] | [2]
inactive: all other assays above

CN(C)C(=O)Oc1ccc[n+](C)c1
inactive: [1] | [4] | [9]

O=C1NC(=O)C2CC=CCC12 (stereo not given)
not listed: [1] | [2]
inactive: all other assays above

Cc1ccc(-c2ncc(Cl)cc2-c2ccc(S(C)(=O)=O)cc2)cn1
not listed: [1] | [2]
inactive: all other assays above

— PubChem BioAssay (Tox21)
